According to PubChem BioAssay (NCI):
About 83,000 compounds went through this panel and 20% of them were active in at least one assay; those are over-represented in the sample as a whole.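 96-well plates, one dose, 48 hours. Percent growth reported; active if below 10.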 Unmarked numbers belong to inactive results. Activity calls are given as the source filed them.

system: BT-549 breast; experiment: NCI-60 one-dose screen, 48 h (100 = growth as untreated, 0 = no growth, -100 = all killed); conditions: 10 µM unless noted

Row | Compound | growth
1 | NCCNc1nc(Nc2ccc(-c3nc4ccccc4[nH]3)cc2)c2cn[nH]c2n1 | 80.2%
2 | Clc1ccc2c(NCCCCNc3nc(N4CCCCC4)nc4ccccc34)ccnc2c1 | 37%
3 | Cc1cc(C)nc(SC2=C(Nc3ccc(C)c(Cl)c3)C(=O)N(Cc3ccccc3)C2=O)n1 | 51.6% [30 µM]
4 | O=c1c(F)cn(Cc2ccccc2CCl)c(=O)n1Cc1ccccc1CCl | -73.9% (active)
5 | C=CC(=O)Nc1cccc(Nc2nc(SC)nc(-c3cccc([N+](=O)[O-])c3)c2C#N)c1 | 58.4%
6 | COc1ccc(C(=O)COc2cccc(/C=C3\CSc4ccccc4C3=O)c2)cc1 | -74.8% (active)
7 | CC(O)CN(CC(C)O)c1ccc2c(c1)Cc1cc([N+](=O)[O-])ccc1-2 (centres undefined) | 101%
8 | CCOC(=O)c1sc(Nc2ccc(Cl)cc2)nc1C | -4.09% (active)
9 | CC/C=C\C[C@H]1C/C=C2/C(=O)C=C[C@H]2C/C=C\CCCC(=O)O1 | 32%
10 | O=C1CC[C@H](c2ccc(O)c3c2C(=O)[C@@H]2O[C@@H]2C3=O)c2cccc(O)c21 | 86.8%
11 | O=C(Cc1ccc(/C=C/C(=O)c2ncc[nH]2)cc1)Nc1ccccc1 | 54.2%
12 | Cc1cc(C)nc(SC2=C(Nc3cccc(Cl)c3C)C(=O)N(Cc3ccccc3)C2=O)n1 | 48.1% [30 µM]
13 | CSc1ccc(SC2c3ccc(C)cc3Oc3nc(N)c(C#N)c(N)c32)cc1 (centres undefined) | -87.2% (active)
14 | C(=C\c1nccc2c1[nH]c1ccccc12)/c1ccccc1 | 10.9%
15 | CCCSc1ccc2nc(NC(=O)OC)[nH]c2c1 | 45.5%
16 | CCCc1cc(=O)n2c(C(=O)Nc3ccc(F)cc3)c(C(=O)Nc3ccc(F)cc3)sc2n1 | 78.4% [30 µM]
17 | COc1ccccc1Nc1nc(-c2cc3cccc(C(F)(F)F)c3oc2=O)cs1 | 41.9%
18 | O=Nc1c(O)c(Cl)cc2ccccc12 | 83.7%
19 | CCC([N+](=O)[O-])S(=O)(=O)c1ccc(C)cc1 (centres undefined) | 109%
20 | Clc1ccc2c(NCCNc3nc(N4CCCCC4)nc4ccccc34)ccnc2c1 | 53.7%

Row | Compound | growth
21 | CC(C)(CCCN=C(N)Nc1ccc(Cl)cc1)c1ccc(F)cc1 | 82.6%
22 | CCCOc1ccc2nc(NC(=O)OC)[nH]c2c1 | 33.4%
23 | O=C(COc1cccc(/C=C2\CSc3ccccc3C2=O)c1)Nc1nccs1 | -92.9% (active)
24 | O=C(COc1cccc(/C=C2\COc3ccc(Cl)cc3C2=O)c1)c1ccc(Cl)cc1 | 84.7%
25 | Cc1cn2c(/C=C3/C(=O)Nc4c3ccc3ccccc43)c(C(F)(F)F)nc2s1 | 37.2%
26 | O=C1/C(=C/c2ccccc2O)N=C2SCCCN12 | 98%
27 | COc1cc2c(cc1-c1c(C)noc1C)ncc1nc(C3CCCCC3)n([C@H](C)COC(F)F)c12 | 58.7%
28 | COc1cccc(-c2nc(SCC(=O)Nc3ccc(C(=O)/C=C/c4ccc(OC)c(OC)c4)cc3)[nH]c(=O)c2C#N)c1 | 85.4%
29 | CC(C)n1c(/C=C/[C@@H](O)C[C@@H](O)CC(=O)O)c(-c2ccc(F)cc2)c2ccccc21 | 60.6%
30 | O=c1oc2c(C(F)(F)F)cccc2cc1-c1csc(Nc2ccc(OCCF)cc2)n1 | 31.5%
31 | Cc1nc(Nc2ccc(F)c(Cl)c2)sc1C(=O)O | -0.289% (active)
32 | CCOc1nc(-c2ccccc2)cc2c(O)c(C(=O)O)[nH]c(=O)c12 | 108%
33 | Cc1cc2c3ccccc3ccc2[n+]2ccccc12 | -2.46% (active)
34 | Cc1oc(-c2ccc(Cl)cc2Cl)cc1C(=O)Nc1nccs1 | 107%
35 | CC/C=C\C[C@H](O)C/C=C1/C(=O)C=C[C@@]1(C)C/C=C\CCCC(=O)OC | 104%
36 | COc1ccc(C(=O)COc2ccc(/C=C3\COc4ccc(OC)cc4C3=O)cc2)cc1 | 77.6%
37 | CC[C@@H]1O[C@H](O[C@@H](c2cnc[nH]2)[C@H](NC(=O)c2nc([C@H](CC(N)=O)NC[C@@H](N)C(N)=O)nc(N)c2C)C(=O)N[C@H](C)[C@H](O)[C@H](C)C(=O)N[C@@H](C(=O)NCCc2nc(-c3nc(C(=O)NCCCCN=C(N)N)cs3)cs2)[C@@H](C)O)[C@H](O[C@@H]2O[C@H](CO)[C@H](O)[C@H](OC(N)=O)[C@@H]2O)[C@H](C)[C@@H]1C | 78.3%
38 | CN1CCN(c2ccc3nc(-c4ccc(OCCCCN5CCN(CCCCN6C(=O)c7cccc8cccc(c78)C6=O)CC5)cc4)[nH]c3c2)CC1 | 47%
39 | O=C1c2c(O)cc(O)cc2-c2c(-c3ccc(O)cc3)oc3cc(O)cc1c23 | 50.8%
